Source: PubChem BioAssay
TrxR1 substrate = is turned over as a substrate by rat TrxR1 | O89049 | hit rate 0.01% among 390,000 | Potency, µM (highest dose often 114 µM) | purified TrxR1 substrate turnover, NADPH consumption readout; note: nearly all actives have a fitted effect of over 50% in size
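Rat TrxR1, dispensed at 90 nM, was prereduced with 400 uM NADPH (final) for 5 min at ~22 deg C, then incubated with compound 15 min before 400 uM selenite. A first-read NADPH fluorescence drop versus no-compound background flagged substrates.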
PLK1 PBD block = blocks phosphopeptide binding to human PLK1 polo-box domain | Potency, µM, hits mostly inhibitors | P53350 | Plk1 PBD binding of FITC phosphopeptide, fluorescence polarization | hit rate 2.8% among 360,000; note: series mostly up to about 57 µM; nearly all actives have a fitted effect of over 65% in size
Sfp PPTase inh = inhibitors of Bacillus subtilis Sfp phosphopantetheinyl transferase | Biochemical Sfp PPTase activity, qHTS | Potency, µM, hits mostly inhibitors | hit rate 3.5% among 310,000 | AID 1490;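 note: the enzyme is Sfp with the accession as filed and its product quenches rhodamine fluorescence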
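Buffer: 50 mM Hepes-Na pH 7.6, 10 mM MgCl2, 0.01% Nonidet P-40, 0.01% BSA. Enzyme 15 nM, pre-exposed to compound 15 min; substrates then added and fluorescence change tracked over 30 min.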
TrxR1 inh = inhibitors of rat thioredoxin reductase 1 | Potency, µM (top dose mostly 114 µM), actives largely listed as inhibitors | recombinant rTrxR1, NADPH fluorescence consumption, selenite substrate | hit rate 1% among 390,000 | AID 588453 | O89049; note: nearly all actives have a fitted effect of over 65% in size
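Rat TrxR1 (90 nM in the dispensed reagent) was pre-reduced with 400 uM NADPH for 5 min at room temperature, then incubated with compound for 15 min. After 400 uM selenite was added, NADPH fluorescence (Ex 340/Em 450 nm) was followed for 8 min.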
IDH1 R132H inh = human IDH1 R132H inhibition. AID 602179. Potency, µM (highest dose often 76.6 µM), most hits filed as inhibitors. hit rate 0.093% among 390,000. IDH1-R132H enzyme, NADPH consumption, diaphorase/resazurin fluorescence; note: nearly all actives have a fitted effect of over 65% in size
Target sequence (O75874 whole entry R132H, stated change not applied): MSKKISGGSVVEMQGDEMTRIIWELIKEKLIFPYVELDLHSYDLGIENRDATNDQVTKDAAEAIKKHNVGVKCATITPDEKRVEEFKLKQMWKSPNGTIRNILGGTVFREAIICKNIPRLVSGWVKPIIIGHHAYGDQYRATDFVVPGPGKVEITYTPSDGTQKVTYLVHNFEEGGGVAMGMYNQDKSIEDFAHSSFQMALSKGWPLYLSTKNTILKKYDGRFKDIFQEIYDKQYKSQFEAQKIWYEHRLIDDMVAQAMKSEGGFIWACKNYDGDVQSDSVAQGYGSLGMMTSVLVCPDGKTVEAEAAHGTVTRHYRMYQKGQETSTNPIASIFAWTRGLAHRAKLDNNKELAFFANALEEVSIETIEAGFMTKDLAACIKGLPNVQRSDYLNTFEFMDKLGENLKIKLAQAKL
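IDH1-R132H (0.5 ug/mL) preincubated 30 min with compound, then NADPH (0.016 mM) and alpha-KG (2 mM) added; 80 min at RT, pH 7.5. Remaining NADPH coupled via diaphorase/resazurin to fluorescence (540/590 nm); concentration-response curves normalized to no-enzyme control.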
VDR inhibitor = inhibitors of human vitamin D receptor. AID 504847. Potency, µM, hits mostly inhibitors. hit rate 0.93% among 400,000. VDR-SRC2-3 peptide fluorescence polarization, 2 h
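Two reagent solutions held at 4 deg C in the dark were dispensed, compounds pinned at 23 nl, and the mixture incubated 2 h at room temperature. Read-out: fluorescence polarization of VDR–SRC2-3 peptide binding.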
Each line names hits and unclear results; the compound was inactive in the other large screens. This is a sample that favours compounds with a hit; in the whole collection about 5.2% have one here. Calls come from the whole dose curve; as a rule, active = well fitted curve in the direction sought with a large enough effect; inconclusive = small, poorly fitted or top-dose-only effect, or another doubt; inactive = no such curve, though single readings can be large; an effect the other way counts as inactive or inconclusive.

COCCNc1ccc([N+](=O)[O-])cc1C(=O)NC1CCCc2ccccc21 (stereo not drawn)	none
CCOC(=O)C(NC(C)=O)(Nc1ccc(S(=O)(=O)Nc2ncccn2)cc1)C(F)(F)F (stereo not drawn)	PLK1 PBD block 30µM, VDR inhibitor inconclusive
C=CCn1c(COc2ccc(F)cc2)nnc1SCC(=O)NC1CCS(=O)(=O)C1 (stereo not drawn)	none (no result: Sfp PPTase inh)
COc1ccc(-c2nc3cnc(OC)nc3n(CCC#N)c2=O)cc1	none (no result: TrxR1 substrate, PLK1 PBD block, TrxR1 inh, IDH1 R132H inh)
COc1ccc(/C=C2/Sc3ccc(C(=O)N4CCOCC4)cc3NC2=O)cc1OC	PLK1 PBD block 26.7µM
CC(C)(C)[C@H]1CCC(=O)N(CCSc2ccc(Br)cc2)CC1	none (no result: PLK1 PBD block, Sfp PPTase inh, IDH1 R132H inh, VDR inhibitor)
O=C(COc1ccc(F)cc1)N(Cc1cccc(Br)c1)C1CCS(=O)(=O)C1 (stereo not drawn)	PLK1 PBD block 24µM, VDR inhibitor inconclusive
O=c1[nH]c(-c2ccc(Cl)cc2)cs1	none
CC(CCC(=O)O)C1CCC2C3CC[C@H]4CC(O)CC[C@@]4(C)C3C=C[C@]12C (stereo partly drawn)	VDR inhibitor 28.2µM (no result: TrxR1 substrate, PLK1 PBD block, TrxR1 inh, IDH1 R132H inh)
CCN(CC)c1ccc(/C=N/Nc2nn[nH]n2)cc1	Sfp PPTase inh 40µM, TrxR1 inh inconclusive
CCN(C(=O)COC(=O)c1ccc([N+](=O)[O-])o1)C1CCCCC1	none (no result: Sfp PPTase inh)
O=C(CCNS(=O)(=O)c1ccc(Br)cc1)NCc1ccc(Cl)cc1	PLK1 PBD block 27µM
C/C(=C(/CCO)SSCC1CCCO1)N(C=O)Cc1cnc(C)nc1N (stereo not drawn)	VDR inhibitor 56.2µM (no result: Sfp PPTase inh)
COCC(=O)N1CCC2(CCN(Cc3ccncc3)CC2)CC1	VDR inhibitor inconclusive (no result: TrxR1 substrate, PLK1 PBD block, TrxR1 inh, IDH1 R132H inh)
O=C(Nc1ccc2ncccc2c1)c1ccccc1	PLK1 PBD block 8.4µM, VDR inhibitor inconclusive
COc1cccc(/C=N/Nc2nnc(C)n2N)c1O	none
CN(C)c1nc(-c2cccnc2)nc(-c2ccccc2)c1C#N	none
C/C=C/C=C/C(=O)Nc1cccc(C2=NOC3(C2)C[C@H](C(N)=O)N(C(=O)CC(c2ccccc2)c2ccccc2)C3)c1 (stereo partly drawn)	Sfp PPTase inh 39.8µM (no result: TrxR1 substrate, PLK1 PBD block, TrxR1 inh, IDH1 R132H inh, VDR inhibitor)
CCOC(=O)N1CCN(C(=O)c2ccc3c(c2)N(Cc2ccc(F)cc2)CCS3)CC1	VDR inhibitor inconclusive
CCN(N=O)c1ccc(/C=C2\C=Cc3ccccc32)cc1	none (no result: PLK1 PBD block, Sfp PPTase inh, IDH1 R132H inh, VDR inhibitor)
Cc1ccc(-c2nn(CCC#N)cc2C=C(C#N)C#N)cc1	TrxR1 inh 7.94µM
Clc1ccccc1OCCn1cnc2ccccc21	none
CCN(CC)c1ccc(/C=N/Nc2nc(C)cc(C)n2)cc1	TrxR1 inh inconclusive
O=[N+]([O-])c1ccc(-c2ccn[nH]2)o1	TrxR1 inh 3.5µM
CC(=O)Nc1ccc(S[C@@H](CCN2CC[C@H](O)CCC2=O)c2ccccc2)cc1	PLK1 PBD block 13µM (no result: Sfp PPTase inh)
COc1cc(-c2csc(C)n2)ccc1O	none
CCCN1CNc2c(c(=O)[nH]c(=S)n2CCc2ccc(Cl)cc2)C1	none (no result: PLK1 PBD block, Sfp PPTase inh, IDH1 R132H inh)
CCOc1cc(-c2ccc3c(c2)OCO3)cc(=O)c2c(C)oc(C)c12	Sfp PPTase inh 32µM (no result: TrxR1 substrate, PLK1 PBD block, TrxR1 inh, IDH1 R132H inh, VDR inhibitor)
CC(=O)Nc1ccc(SCC(=O)c2ccc(Br)s2)cc1	PLK1 PBD block 4.7µM, Sfp PPTase inh 50µM, VDR inhibitor inconclusive
Cc1ccccc1C(=O)Nc1sc2c(c1C(=O)O)CCC2	none
